In the library only some 19% were active in any assay of this set; here they are far more common.
TDP1 cell CPT: qHTS for Inhibitors of human tyrosyl-DNA phosphodiesterase 1 (TDP1): qHTS in cells in presence of CPT; chicken DT40 Tdp1-/-;hTDP1 cells + 20 nM CPT, ATP luminescence, 48 h; Potency, µM (top dose mostly 46.2 µM), inactives show top-dose activity change, negative = growth inhibition, hits mostly inhibitors; 12% of 420,000 active; further: potency means the concentration at half of the fitted maximal effect; nearly all actives have a fitted effect of over 55% in size
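Chicken DT40 Tdp1-/- cells complemented with human TDP1, 400 cells/well, exposed to compounds plus 20 nM camptothecin for at least 48 h at 37 C; viability read as ATP content by CellTiter-Glo luminescence.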
IL-1B inflam inh: qHTS for Inhibitors of Inflammasome Signaling: IL-1-beta AlphaLISA Primary Screen | activity change, % at 57.5 µM | THP-1 LPS/ATP IL-1B secretion, AlphaLISA, 16 h; hits give low values | 4.7% of 360,000 active; in the data active means activity change below about -50%; inconclusive means mostly about -30% to -49%
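Secreted IL-1B measured by AlphaLISA bead assay after 16 h compound exposure of THP-1 cells; compounds (final up to 57.5 uM) added 1 h before LPS (250 ng/mL) and ATP (1.25 mM) stimulation; lower signal means less secretion.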
DT40 TDP1 no CPT: qHTS for Inhibitors of human tyrosyl-DNA phosphodiesterase 1 (TDP1): qHTS in cells in absence of CPT | DT40 Tdp1-/- hTDP1 cells, no CPT, ATP luminescence, 48 h | Potency, µM (highest dose often 46.2 µM), for inactives: at the top dose activity change, negative = growth inhibition, most hits filed as inhibitors | 15% of 420,000 active | AID 686978, 2013; further: potency means the concentration at half of the fitted maximal effect; nearly all actives have a fitted effect of over 55% in size
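Growth of hTDP1-complemented DT40 Tdp1-knockout cells is measured by ATP luminescence after at least 48 hr compound exposure at 37 °C, with DMSO substituting for the 20 nM CPT used in the parallel screen.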
HT1080NT lethal: qHTS for induction of synthetic lethality in tumor cells producing 2HG: qHTS for the HT-1080-NT fibrosarcoma cell line | HT-1080-NT fibrosarcoma viability, CellTiter-Glo ATP luminescence, 48 h | Potency, µM (highest dose often 46.1 µM), without a hit: top-dose activity, negative = less viability, hits mostly cytotoxic | 1.6% of 360,000 active | AID 686970, 2013;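 further: NT is the 2HG producing partner of a matched IDH1 knockdown line; potency means the concentration at half of the fitted maximal effect; 0% = DMSO-treated cells and -100% = media-only wells without cells; nearly all actives have a fitted effect of over 55% in size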
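Toxicity toward the 2HG-producing NT line was scored as %Activity, normalised to DMSO and no-cell wells, from CellTiter-Glo luminescence after 48 hours' treatment.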
HT1080 IDH1KD tx: qHTS for induction of synthetic lethality in tumor cells producing 2HG: qHTS for the HT-1080-IDH1KD cell line | 2% of 360,000 active | HT-1080 IDH1 knockdown viability, ATP luminescence, 48 h | Potency, µM (series often up to 46.1 µM), for the others: at the highest dose activity, negative = toxicity, most hits filed as cytotoxic;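 further: potency means the concentration at half of the fitted maximal effect; 0% = DMSO wells and -100% = cell-free medium wells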
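IDH1KD HT-1080 cells, 750/well, RPMI + 5% FBS; compound pinned after 2 h settling; 48 h, 37 °C; CellTiter-Glo luminescence; % activity normalised to DMSO and no-cell wells; curves fitted, classed by r2 and efficacy.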
The depositor's hits bear a star; ? = inconclusive; . = no result shown; [ ] = remark or other dose. Unless noted, the call rests on the fitted dose curve; in most records, active means well fitted curve in the direction sought with a large enough effect; inconclusive means small, poorly fitted or top-dose-only effect, or another doubt; inactive means no such curve, though single readings can be large; an effect the other way counts as inactive or inconclusive. Unless noted, on the % scale 0 is the no-effect control and ±100 the full control effect.

SMILES	TDP1 cell CPT	IL-1B inflam inh	DT40 TDP1 no CPT	HT1080NT lethal	HT1080 IDH1KD tx
CN(/N=C/c1cc(Cl)cc(Cl)c1O)c1c(Cl)cccc1[N+](=O)[O-]	-17.2%	-3.7	-15.9%	-21.1%	-17.9%
CC(NCCOCCOc1ccccc1)c1ccccc1 (stereo unspecified)	-19.0%	-7.8	?	0.9%	-1.0%
CCOc1ccc(NC(=O)CN(C)C(=O)c2cc(-c3cccs3)nn2-c2ccccc2)cc1OCC	?	-0.4	?	5.1%	8.7%
Cc1ccc(S(=O)(=O)N[C@@H](Cc2ccccc2)C(=O)CCl)cc1	2.59µM*	-106.8*	5.17µM*	?	16.4µM*
CCOC(=O)Nc1ccc2c(c1)C(=NNC(=S)NC)c1ccccc1-2	4.61µM*	27.1	3.26µM*	-29.1%	?
CCc1cc(C(=O)NC2CCCN(Cc3ccccc3F)C2)n(C)n1 (stereo unspecified)	6.51µM*	35.4	9.2µM*	-1.9%	-4.2%
O=C1c2ccccc2C(=O)c2c(/C=C/N3CCCCC3)ccnc21	6.51µM*	-107.1*	10.3µM*	-20.2%	23.1µM*
CC1(C)C(=O)OC(c2ccccc2)C(C)(C)C1=O (stereo unspecified)	3.8%	-16.4	-14.2%	19.5%	3.2%
CN(CC(=O)Nc1ccc(F)cc1[N+](=O)[O-])C1CCS(=O)(=O)C1 (stereo unspecified)	-29.1%	13.9	1.1%	4.0%	4.2%
O=C(Nc1ccc(F)cc1)N1CCC(c2nc3c(nnn3Cc3ccccc3Cl)c(=O)[nH]2)CC1	?	-73.8*	?	-27.6%	-29.5%
COc1ccccc1CNc1cc(-c2ccccc2C(F)(F)F)ncn1	1.3µM*	.	1.46µM*	.	.
CC12CCC3c4ccc(O)cc4CCC3C1CCC2=O (stereo unspecified)	0.2%	20.7	-0.4%	-20.6%	-0.3%
O=C(O)[C@H](Cc1ccccc1)NC(=O)N1CCN(c2cccc(C(F)(F)F)c2)CC1	-6.8%	-2.2	-11.3%	0.2%	-2.2%
CN(C)C(=O)c1ccc(-c2ccc3ncnc(NC4CC4)c3c2)cc1	-6.8%	.	?	.	.
CCCCC[C@@H](C)N1C[C@@H](COCc2ccccc2)Oc2cc(N3CC[C@H](O)C3)ccc2S1(=O)=O	?	-3.4	16.4µM*	?	?
Cc1cc(C(=O)N2CCN(c3cc(Cl)ccc3C)CC2)c2c(C)nn(-c3ccccc3)c2n1	20.6µM*	.	?	.	.
Cc1ccc(NS(=O)(=O)c2c(C)noc2C)cc1	3.7%	14.4	2.6%	2.7%	1.0%
Cc1noc(C)c1CSCC(=O)Oc1ccc(N(C)S(=O)(=O)c2ccc(Cl)cc2)cc1	3.7%	-4.0	-18.7%	15.0%	11.6%
Cc1nc2ccsc2c(=O)n1-c1ccc(Cl)cc1	-9.8%	35.4	-4.6%	13.7%	21.6%
Cc1ccc2nc(SCc3nc4c(cnn4-c4ccccc4)c(=O)[nH]3)[nH]c2c1	20.6µM*	52.6	16.4µM*	6.9%	9.0%
COc1ccccc1NC(=O)CSC1CC(=O)N(c2ccc3c(c2)OCO3)C1=O (stereo unspecified)	4.61µM*	2.2	6.51µM*	1.4%	7.0%
COc1cccc(CNc2nc3ccccc3n2C(C)C)c1O	20.6µM*	?	?	-11.9%	-7.4%
CCCn1c(N)c(N(CCOC)C(=O)CSc2c(Cl)cccc2Cl)c(=O)[nH]c1=O	-10.9%	-2.9	19.1%	-0.1%	-0.1%
CCOC(=O)C[C@@H]1OC[C@H](Cc2ccccc2)N1S(=O)(=O)c1ccc(C)cc1	?	-9.1	?	-21.0%	-18.2%

Screening data (PubChem BioAssay)
